In PubChem BioAssay:
A number with no mark means an inactive call. Some of the results follow. Calls of active or inactive are those of the source. Rule as the data show it, unless noted: active = activation above about 20%; inactive = the rest.

Experiments:
[1] = molecular target: Oxytocin receptor (Homo sapiens) (UniProt P30559); test: oxytocin receptor activation, retest of hits – fluorescence, CHO-OTR cells, triplicate, confirmation (AID 434963;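 active = mean activation above about 20% derived from the earlier single-dose screen, limit read from the data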;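 also: peak over minimum fluorescence ratio per well during a 100 second FLIPR read; 0% = DMSO alone and 100% = oxytocin high control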); conditions: Fluo-8 calcium fluorescence, agonist, at 3 µM, active compounds read high
Chain of Oxytocin receptor (Homo sapiens) (P30559 whole entry, looked up): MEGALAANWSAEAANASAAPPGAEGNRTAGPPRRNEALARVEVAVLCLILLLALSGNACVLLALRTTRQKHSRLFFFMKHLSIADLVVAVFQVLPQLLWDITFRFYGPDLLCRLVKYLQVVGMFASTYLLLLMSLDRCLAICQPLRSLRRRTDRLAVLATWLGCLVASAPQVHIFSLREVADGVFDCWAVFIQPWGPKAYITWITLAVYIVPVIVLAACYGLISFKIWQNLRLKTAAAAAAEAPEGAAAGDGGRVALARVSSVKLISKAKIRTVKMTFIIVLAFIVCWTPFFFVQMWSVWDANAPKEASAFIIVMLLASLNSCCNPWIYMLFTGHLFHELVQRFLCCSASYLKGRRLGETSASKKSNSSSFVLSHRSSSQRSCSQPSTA

[2] = molecular target: Vasopressin V1a receptor (Homo sapiens) (UniProt P37288); test: activators of vasopressin V1R in CHO cells – cell-based, triplicate, fluorescence, counter-screen for OXTR agonist project (AID 434991;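 active = mean activation over triplicate exceeds the hit threshold set in the earlier primary screen, cut at about 20% in these data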;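 also: peak over basal fluorescence ratio within a 100 second read; 0% = DMSO alone and 100% = 3 nM vasopressin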); conditions: Fluo-8 calcium fluorescence, at 3 µM, active compounds read high
Chain of Vasopressin V1a receptor (Homo sapiens) (P37288 whole entry, looked up): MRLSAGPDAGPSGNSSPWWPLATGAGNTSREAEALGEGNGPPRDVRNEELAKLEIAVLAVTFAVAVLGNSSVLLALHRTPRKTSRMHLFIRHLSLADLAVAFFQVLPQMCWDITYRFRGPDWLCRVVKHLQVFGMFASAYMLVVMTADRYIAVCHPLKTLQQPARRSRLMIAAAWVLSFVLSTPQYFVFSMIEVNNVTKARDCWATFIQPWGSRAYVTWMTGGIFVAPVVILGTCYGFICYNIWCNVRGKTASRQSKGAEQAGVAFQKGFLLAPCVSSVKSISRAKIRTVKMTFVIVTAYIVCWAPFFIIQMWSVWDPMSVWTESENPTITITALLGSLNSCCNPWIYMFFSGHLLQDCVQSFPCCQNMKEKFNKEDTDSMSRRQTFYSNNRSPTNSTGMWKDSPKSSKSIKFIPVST

[3] = molecular target: Photoreceptor-specific nuclear receptor (Homo sapiens) (UniProt Q9Y5X4); test: corepressor-releasing ligands of human NR2E3 – biochemical, TR-FRET, confirmation (AID 2379); conditions: cell-free NR2E3 corepressor release, 5 h, at 3.98 µM, active compounds read high
Chain of Photoreceptor-specific nuclear receptor (Homo sapiens) (Q9Y5X4 whole entry, looked up): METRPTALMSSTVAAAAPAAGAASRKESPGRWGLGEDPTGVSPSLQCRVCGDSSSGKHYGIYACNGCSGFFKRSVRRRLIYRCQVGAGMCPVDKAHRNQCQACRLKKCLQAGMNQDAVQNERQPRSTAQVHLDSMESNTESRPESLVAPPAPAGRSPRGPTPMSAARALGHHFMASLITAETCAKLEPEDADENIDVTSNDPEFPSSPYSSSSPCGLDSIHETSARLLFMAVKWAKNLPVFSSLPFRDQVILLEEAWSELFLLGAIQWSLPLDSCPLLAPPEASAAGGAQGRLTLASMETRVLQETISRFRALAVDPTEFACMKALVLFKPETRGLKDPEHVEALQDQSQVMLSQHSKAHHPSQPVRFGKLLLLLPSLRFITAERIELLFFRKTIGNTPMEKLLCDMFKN

[4] = molecular target: Peroxisome proliferator-activated receptor gamma (Homo sapiens) + Nuclear receptor corepressor 2 (Homo sapiens) (UniProt P37231+Q9Y618); test: agonists of PPARg-NCOR2 corepressor interaction, counter-screen for NR2E3 agonist project, biochemical, TR-FRET (AID 504787; in the data active = inhibition above about 20%;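 also: 0% = DMSO vehicle and 100% = wells without protein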); conditions: TR-FRET PPARg-NCOR2 coregulator interaction, at 3.98 µM, active compounds read high
Chain of Peroxisome proliferator-activated receptor gamma (Homo sapiens) + Nuclear receptor corepressor 2 (Homo sapiens) (P37231 whole entry, looked up): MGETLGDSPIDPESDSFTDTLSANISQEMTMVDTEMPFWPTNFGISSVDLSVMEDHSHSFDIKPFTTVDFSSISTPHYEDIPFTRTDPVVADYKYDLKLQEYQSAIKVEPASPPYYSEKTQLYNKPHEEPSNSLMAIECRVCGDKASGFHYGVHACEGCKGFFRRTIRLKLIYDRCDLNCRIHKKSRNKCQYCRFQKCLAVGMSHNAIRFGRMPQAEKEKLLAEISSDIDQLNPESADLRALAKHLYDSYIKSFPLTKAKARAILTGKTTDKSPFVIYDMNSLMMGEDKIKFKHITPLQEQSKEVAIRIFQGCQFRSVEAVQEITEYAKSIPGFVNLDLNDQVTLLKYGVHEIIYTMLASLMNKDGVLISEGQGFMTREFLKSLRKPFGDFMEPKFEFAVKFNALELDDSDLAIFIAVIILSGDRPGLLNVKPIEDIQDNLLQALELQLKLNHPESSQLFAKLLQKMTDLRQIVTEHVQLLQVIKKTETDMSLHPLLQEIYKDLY
Chain of Peroxisome proliferator-activated receptor gamma (Homo sapiens) + Nuclear receptor corepressor 2 (Homo sapiens) (Q9Y618 whole entry, looked up): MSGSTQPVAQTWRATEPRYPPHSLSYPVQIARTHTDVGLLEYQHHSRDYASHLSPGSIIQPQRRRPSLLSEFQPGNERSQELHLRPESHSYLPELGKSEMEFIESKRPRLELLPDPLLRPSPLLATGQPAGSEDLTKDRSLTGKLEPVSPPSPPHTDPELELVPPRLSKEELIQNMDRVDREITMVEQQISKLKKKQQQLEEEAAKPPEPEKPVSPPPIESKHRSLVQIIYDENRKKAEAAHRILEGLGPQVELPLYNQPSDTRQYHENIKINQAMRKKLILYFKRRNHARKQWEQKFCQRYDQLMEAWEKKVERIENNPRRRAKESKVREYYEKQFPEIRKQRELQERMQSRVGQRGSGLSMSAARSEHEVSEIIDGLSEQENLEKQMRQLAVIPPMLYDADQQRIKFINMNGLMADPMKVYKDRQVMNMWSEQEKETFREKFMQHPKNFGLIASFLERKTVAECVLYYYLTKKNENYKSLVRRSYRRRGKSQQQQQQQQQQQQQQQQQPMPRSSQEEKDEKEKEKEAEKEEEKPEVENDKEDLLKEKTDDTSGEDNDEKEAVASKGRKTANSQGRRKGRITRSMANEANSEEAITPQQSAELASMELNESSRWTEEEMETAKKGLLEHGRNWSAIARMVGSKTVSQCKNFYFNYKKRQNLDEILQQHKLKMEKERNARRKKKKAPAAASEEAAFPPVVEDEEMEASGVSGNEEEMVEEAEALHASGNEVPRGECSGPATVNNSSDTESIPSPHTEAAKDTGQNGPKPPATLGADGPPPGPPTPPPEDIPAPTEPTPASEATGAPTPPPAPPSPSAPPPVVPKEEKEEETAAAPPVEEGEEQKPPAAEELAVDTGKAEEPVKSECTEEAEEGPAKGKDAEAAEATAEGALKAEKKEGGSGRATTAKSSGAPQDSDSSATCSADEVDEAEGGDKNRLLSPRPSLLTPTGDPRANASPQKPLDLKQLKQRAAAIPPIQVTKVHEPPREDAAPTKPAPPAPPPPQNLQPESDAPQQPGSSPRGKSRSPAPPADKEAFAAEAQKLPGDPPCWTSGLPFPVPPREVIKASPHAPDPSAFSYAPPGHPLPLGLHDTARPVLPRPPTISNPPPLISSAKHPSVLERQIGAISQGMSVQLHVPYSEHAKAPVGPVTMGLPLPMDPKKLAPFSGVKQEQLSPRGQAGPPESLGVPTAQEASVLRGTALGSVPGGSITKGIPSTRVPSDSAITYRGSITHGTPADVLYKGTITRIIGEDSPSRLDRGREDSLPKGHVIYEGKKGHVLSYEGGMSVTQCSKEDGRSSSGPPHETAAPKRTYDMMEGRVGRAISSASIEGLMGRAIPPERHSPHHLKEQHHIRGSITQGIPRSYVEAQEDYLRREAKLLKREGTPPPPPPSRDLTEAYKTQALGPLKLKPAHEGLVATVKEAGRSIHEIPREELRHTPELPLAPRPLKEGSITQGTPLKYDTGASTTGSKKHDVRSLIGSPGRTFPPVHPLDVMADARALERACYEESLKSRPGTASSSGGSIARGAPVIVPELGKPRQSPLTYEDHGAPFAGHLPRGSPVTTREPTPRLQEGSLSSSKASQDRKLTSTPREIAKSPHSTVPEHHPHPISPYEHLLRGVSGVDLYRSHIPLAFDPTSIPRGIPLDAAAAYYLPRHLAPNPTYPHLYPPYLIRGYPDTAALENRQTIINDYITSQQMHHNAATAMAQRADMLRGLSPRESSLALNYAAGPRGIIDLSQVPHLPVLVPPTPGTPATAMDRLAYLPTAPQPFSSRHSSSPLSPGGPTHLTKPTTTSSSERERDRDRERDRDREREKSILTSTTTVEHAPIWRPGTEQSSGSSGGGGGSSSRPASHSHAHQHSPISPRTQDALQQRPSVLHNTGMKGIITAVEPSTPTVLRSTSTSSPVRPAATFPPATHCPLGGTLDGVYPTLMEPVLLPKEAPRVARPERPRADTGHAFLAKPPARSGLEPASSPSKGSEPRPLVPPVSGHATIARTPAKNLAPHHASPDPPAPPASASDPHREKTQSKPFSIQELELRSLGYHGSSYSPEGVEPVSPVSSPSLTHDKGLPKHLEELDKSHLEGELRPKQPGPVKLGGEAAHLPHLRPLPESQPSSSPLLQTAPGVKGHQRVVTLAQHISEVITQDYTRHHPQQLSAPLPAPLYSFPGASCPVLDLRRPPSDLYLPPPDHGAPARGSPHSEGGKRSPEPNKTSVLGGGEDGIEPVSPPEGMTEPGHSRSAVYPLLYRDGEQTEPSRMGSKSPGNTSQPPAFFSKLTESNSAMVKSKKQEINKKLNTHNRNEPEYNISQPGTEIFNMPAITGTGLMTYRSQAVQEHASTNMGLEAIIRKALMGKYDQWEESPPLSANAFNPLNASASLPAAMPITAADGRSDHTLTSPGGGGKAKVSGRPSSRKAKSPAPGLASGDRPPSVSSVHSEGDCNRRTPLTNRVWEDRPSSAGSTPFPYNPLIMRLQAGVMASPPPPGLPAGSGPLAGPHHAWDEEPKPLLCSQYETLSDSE

[5] = molecular target: Lytic switch protein BZLF1 (Epstein-Barr virus (strain B95-8)) (UniProt P03206); test: blockers of Zta-ZRE DNA complex – biochemical, fluorescence polarization, triplicate, confirmation (AID 2361;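 active = mean inhibition across triplicate runs above the hit threshold derived for the original primary screen, cut at about 33% in these data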;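 also: 0% = Zta with DMSO and 100% = wells lacking Zta protein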); conditions: Zta-ZRE DNA binding, at 11.1 µM, active compounds read high
Chain of Lytic switch protein BZLF1 (Epstein-Barr virus (strain B95-8)) (P03206 whole entry, looked up): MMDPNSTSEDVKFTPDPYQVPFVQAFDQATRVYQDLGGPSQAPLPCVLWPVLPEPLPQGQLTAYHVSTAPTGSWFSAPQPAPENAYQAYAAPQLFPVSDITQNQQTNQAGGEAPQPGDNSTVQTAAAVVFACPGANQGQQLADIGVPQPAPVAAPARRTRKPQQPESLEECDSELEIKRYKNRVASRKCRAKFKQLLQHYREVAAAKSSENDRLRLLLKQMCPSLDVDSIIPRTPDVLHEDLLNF

[6] = tested on: Epstein-Barr virus nuclear antigen 1 (EBNA-1), Human herpesvirus 4; test: blockers of EBV EBNA-1 binding to DNA – biochemical, fluorescence polarization, counter-screen for ZTA inhibitor project (AID 2362; call rule not given here); conditions: EBNA-1 DNA binding, at 14.8 µM, active compounds read high
[7] = molecular target: Receptor-interacting serine/threonine-protein kinase 2 (Homo sapiens) (UniProt O43353); test: inhibitors of RIPK2 association with NOD2 – fluorescence, CHO cells, BLA complementation, triplicate, confirmation (AID 624370;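 active = mean inhibition across replicates above a set limit taken from the earlier primary screen, cut at about 21% in these data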;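 also: 0% = DMSO-only wells and the high end = clavulanate BLA-blocked wells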); conditions: CCF4 FRET, at 4.98 µM, active compounds read high
[8] = BLA reporter readout interference – cell-based, CHO-K1 CMV-bla, CCF4 FRET, fluorescence, artefact control for NOD2-RIPK2 interaction inhibitor project, confirmation (AID 624371;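 active = mean inhibition above the low-control mean inhibition plus three low-control SD, cut at about 11% in these data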;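 also: 0% = DMSO only wells and 100% = clavulanate high control wells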); conditions: CCF4 FRET ratio, counterscreen, at 4.98 µM, active compounds read high
[9] = molecular target: Glutathione S-transferase omega-1 (Homo sapiens) (UniProt P78417); test: recombinant GSTO1 blockers, retest – biochemical, fluorescence polarization, triplicate, counter-screen for RBBP9 inhibitor project, confirmation (AID 2176;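 active = inhibition above the primary screen's cutoff, its mean inhibition plus 3 SD, cut at about 35% in these data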;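 also: loss of polarization as inhibitors block binding of rhodamine sulfonate ester activity probe; 0% = GSTO1 with DMSO and 100% = wells lacking GSTO1 enzyme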); conditions: recombinant GSTO1, probe fluorescence polarization; at 5.96 µM; active compounds read high
Chain of Glutathione S-transferase omega-1 (Homo sapiens) (P78417 whole entry, looked up): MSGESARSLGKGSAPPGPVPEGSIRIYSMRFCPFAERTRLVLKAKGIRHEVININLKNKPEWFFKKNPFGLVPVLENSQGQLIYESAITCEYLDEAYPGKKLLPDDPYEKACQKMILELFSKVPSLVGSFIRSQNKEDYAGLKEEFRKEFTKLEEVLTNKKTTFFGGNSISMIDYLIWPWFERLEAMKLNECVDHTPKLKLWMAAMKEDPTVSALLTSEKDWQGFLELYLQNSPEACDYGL

[10] = tested on: transactivating tegument protein VP16 (Human herpesvirus 1); test: compounds suppressing VP16-driven luciferase signal – cell-based, luminescence, single concentration, counter-screen for SRC2 inhibitor project (AID 652007; in the data active = inhibition above about 36%); conditions: cell-based VP16 transactivation luciferase reporter, at 8.9 µM, active compounds read high
[11] = molecular target: Nuclear receptor coactivator 2 (Homo sapiens) (UniProt Q15596); test: inhibition of GAL4-SRC2 driven luciferase expression – cell-based, luminescence, HEK293, triplicate, confirmation (AID 652008;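 active = mean inhibition above 46.5%, the solvent-only control mean plus 3 SD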;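 also: 0% = DMSO-treated cells and 100% = Gossypol at 36 µM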); conditions: HEK293 GAL4-SRC2 luciferase reporter, at 8.9 µM, active compounds read high
[12] = molecular target: Galanin receptor type 2 (Homo sapiens) (UniProt O43603); test: blockers of human galanin receptor 2 – cell-based, confirmation (AID 866; in the data active = inhibition above about 27%;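 also: cells stimulated with galanin at about its EC80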); conditions: GALR2-expressing cells, antagonist mode, at 4 µM, active compounds read high
[13] = nonspecific BLA reporter inhibition – CHO NFAT-bla cells, FRET readout, counter-screen for GALR2 antagonist project, confirmation (AID 867;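 active = inhibition above the mean inhibition across tested compounds plus 3 SD, cut at about 27% in these data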;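 also: 0% = 500 nM thapsigargin stimulated wells and 100% = unstimulated BSA only wells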); conditions: beta-lactamase FRET, thapsigargin-stimulated, at 4.2 µM, active compounds read high
[14] = VP16-driven transactivation reporter suppression – cell-based, luminescence, HEK293, counter-screen for COUP-TFII antagonist project (AID 687007; in the data active = inhibition above about 13%); conditions: HEK293 Gal4-VP16 luciferase reporter, at 8.5 µM, active compounds read high
[15] = molecular target: COUP transcription factor 2 (Homo sapiens) (UniProt P24468); test: retest of COUP-TFII reporter suppressors – cell-based, luciferase reporter, HEK293, triplicate, confirmation (AID 687008;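 active = mean inhibition over three repeats above a set limit taken from the earlier primary screen, cut at about 38% in these data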;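 also: 100% = cells given the luciferase reporter alone without the COUP-TF2 vector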); conditions: HEK293 NGFI-A luciferase reporter, luminescence; at 8.5 µM; active compounds read high
[16] = molecular target: Nuclear receptor coactivator 3 (Homo sapiens) (UniProt Q9Y6Q9); test: NCOA3 GAL4-fusion reporter inhibition – cell-based, luminescence, quadruplicate, confirmation (AID 588792;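 active = mean inhibition over 43.08%, the solvent-only control mean plus 3 SD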;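 also: 0% = DMSO treated cells and 100% = gossypol at 36 µM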); conditions: HEK293 GAL4-SRC3 luciferase reporter, at 3.6 µM, active compounds read high
[17] = tested on: transactivating tegument protein VP16 (Human herpesvirus 1), Gal4-VP16 luciferase reporter; test: repression of VP16-driven luciferase reporter – cell-based, luminescence, high throughput, counter-screen for SRC3 inhibitor project (AID 588794; in the data active = inhibition above about 30%); conditions: mammalian cells, at 3.6 µM, active compounds read high

Question: Which activation [1] does the source give for COc1ccc(Cl)cc1NC(=O)NCC1CCN(Cc2ccccc2F)CC1 here?
Answer: 7.35%

Question: And the activation [2]?
Answer: 6.95%

Question: Which results are given for CC1(C)Cc2ccccc2-c2[nH]c(=S)[nH]c(=O)c21?
Answer: activation (reported as inhibition) [3]: 28.7% (active); inhibition [4]: 25.9% (active)

Question: For CN1CCN(CCCNC(=O)c2ccc(/C=C3\Oc4ccccc4N(Cc4ccc(Cl)cc4)C3=O)cc2)CC1, which inhibition [5] is on record?
Answer: 51.8% (active)

Question: And the inhibition [6]?
Answer: -1.35%

Question: What about the inhibition [7] of the same compound?
Answer: 29% (active)

Question: What about the inhibition [8] of the same compound?
Answer: 12% (active)

Question: With COc1cccc(-n2c(=S)[nH]c3c(oc4ccccc43)c2=O)c1 as the compound, how does the activation (reported as inhibition) [3] read?
Answer: 14.3%

Question: And the inhibition [4]?
Answer: 8.55%

Question: What does the source list for Cn1cnc2c1c(=O)n(Cc1ccccc1C#N)c(=O)n2C?
Answer: inhibition [5]: -1.92%; inhibition [6]: -2.72%

Question: What does the source list for C=CCOc1cccc(C2C(C(=O)c3ccc(C)o3)=C(O)C(=O)N2CCCn2ccnc2)c1 (stereo not given)?
Answer: activation (reported as inhibition) [3]: 9.01%; inhibition [4]: 7.51%

Question: Which activation [1] does the source give for O=C(c1ccco1)N1CCN(C(=O)C2CC(c3ccc(F)cc3)=NO2)CC1 (stereo not given) here?
Answer: -0.63%

Question: And the activation [2]?
Answer: 0.05%

Question: For Cc1ccc(N(Cc2cc(=O)[nH]c3ccccc23)C(=O)CCl)cc1, which inhibition [9] is on record?
Answer: 90% (active)

Question: What about the inhibition [10] of the same compound?
Answer: 33.7%

Question: And the inhibition [11]?
Answer: 51.6% (active)

Question: What does the source list for O=C(NNC(=S)NC(=O)c1cn(-c2ccccc2)nc1-c1ccccc1)c1ccncc1?
Answer: activation [1]: 4.81%; activation [2]: 9.53%

Question: Which activation (reported as inhibition) [3] does the source give for Cc1cccc(NC(=O)c2sc3nc(N4CCOCC4)c4c(c3c2N)CCCC4)c1 here?
Answer: -1.32%

Question: What about the inhibition [4] of the same compound?
Answer: -0.47%

Question: With CC1=C/C(=N\OS(=O)(=O)c2ccccc2)C=CC1=O as the compound, how does the inhibition [12] read?
Answer: 90% (active)

Question: And the inhibition [13]?
Answer: 83.7% (active)

Question: What about the inhibition [9] of the same compound?
Answer: 7.61%

Question: What does the source list for COc1cccc(CNCCc2c[nH]c3ccccc23)c1OCc1ccccc1F?
Answer: activation [1]: 14.2%; activation [2]: 12.1%

Question: Which activation [1] does the source give for COc1ccc(NS(=O)(=O)c2ccc(NC(=S)NC(=O)CC(C)C)cc2)cc1 here?
Answer: 12.6%

Question: And the activation [2]?
Answer: 12.8%

Question: What does the source list for N#Cc1ccccc1Sc1ccccc1C(=O)OCC(=O)NC1CCCCC1?
Answer: activation (reported as inhibition) [3]: 10.1%; inhibition [4]: 21.8% (active)

Question: What does the source list for CCOC(=O)C1=C(c2ccc(OC)cc2)C(=O)c2ccccc2C1=O?
Answer: inhibition [9]: 8.3%; inhibition [14]: 80.8% (active); inhibition [15]: 93.5% (active)

Question: For CCN(CCCNC(=O)c1ccc2c(c1)NC(=O)CN2C)c1cccc(C)c1, which inhibition [9] is on record?
Answer: 36.3% (active)

Question: And the inhibition [16]?
Answer: 10.3%

Question: What about the inhibition [17] of the same compound?
Answer: 1.36%

Question: What does the source list for CCC(=O)Nc1ccc(Nc2nc(Cl)nc(Nc3ccc(NC(=O)CC)cc3)n2)cc1?
Answer: inhibition [5]: -2.63%; inhibition [6]: 5.66%
